Source: PubChem (National Center for Advancing Translational Sciences (NCATS))
IL-2 act: activators of IL-2. IL-2 activation reporter assay, cell-based qHTS; stimulated with anti-CD3/CD4/CD28 beads; in transgenic mouse T cells. activation, % (series mostly up to about 46 µM). 360,000 compounds, 0.065% hits. AID 652025; in the data active means activation above about 50%; inconclusive means mostly about 30% to 49%
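Readout: EGFP and DsRed signals by fluorescent plate cytometry. Unstimulated transgenic mouse T cells received compound 60 min before antibody-bead stimulation, then incubated 18 h at 37 degrees C.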
BRCA1 expr act: BRCA1 expression activation; 380,000 compounds, 1.1% hits; Potency, µM (top dose mostly 46.1 µM), hits mostly activators; MCF7-BRCA1-FFLuc reporter, luminescence, 48 h; response scale: scaled: vehicle 0%, 10 µM genistein 100%; further: nearly all actives have a fitted effect of over 80% in size
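Luminescence from a BRCA1-driven firefly luciferase in MCF7 cells was the read-out, taken 15 min after substrate addition following 48 h compound exposure at 37 °C. Data were normalized to a 10 microM genistein control and DMSO vehicle.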
Nrf2 activator: Nrf2 pathway activation; AREc32 ARE-luciferase reporter (MCF7-derived line), luminescence, 24 h; Potency, µM (series often up to 46.1 µM), usual class: activators; 410,000 compounds, 0.31% hits; further: nearly all actives have a fitted effect of over 65% in size
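Reporter line AREc32 (ARE-Fluc), seeded overnight in OPTI-MEM with 5% FBS; compound pin-transferred, 24 hr at 37 deg C, 5% CO2; luminescent read-out.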
ELG1 DNA repair: inhibitors of ELG1-dependent DNA repair in HEK293T cells. HEK293T ELG1-luciferase reporter, luminescence, 16 h; DNA damage induced by 5-fluorouridine. Potency, µM (doses to about 46.1 µM), usual class: inhibitors. 330,000 compounds, 2.3% hits; further: nearly all actives have a fitted effect of over 55% in size
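In this reporter screen, reduction of luminescence relative to DMSO vehicle indicated activity. Compounds and 5-fluorouridine were added together to 2,000 cells per well, incubated for 16 hr at 37 °C, then developed with ONE-Glo.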
A number is an active result; 0 = inactive; ? = inconclusive; - = not tested or not shown. Rows were chosen to be rich in hits. Some 3.1% of all compounds tested hit in one or more screens of this group. Unless noted, the call rests on the fitted dose curve; in most records, active means well fitted curve in the direction sought with a large enough effect; inconclusive means small, poorly fitted or top-dose-only effect, or another doubt; inactive means no such curve, though single readings can be large; an effect the other way counts as inactive or inconclusive.

SMILES	IL-2 act	BRCA1 expr act	Nrf2 activator	ELG1 DNA repair
CC(=O)NC(CC(=O)Nc1ccc(S(=O)(=O)NC2=NCCCCC2)cc1)c1ccccc1 (stereo unspecified)	0	0	0	0
O=C(Cc1ccccc1)NC1CC(=O)N(c2ccc3c(c2)OCCO3)C1 (stereo unspecified)	-	0	0	-
COc1ccc2c(CNCCc3ccccc3)c(C(=O)O)n(Cc3cccc(F)c3)c2c1	-	-	0	-
CC(C)c1cnc2c(c1SCc1cccc(F)c1)c(=O)n(C)c(=O)n2C	-	-	0	-
Clc1ccccc1-c1cc2nc(NCCCn3ccnc3)ccn2n1	0	10µM	0	-
CCCCOc1ccc(C(=O)N=c2sccn2C)cc1OC	0	4µM	0	?
CCN(CC)CCCNC(=O)CSc1nc(-c2ccc(OC)cc2)cc(C(F)(F)F)n1	-	-	0	-
COc1ccc(Br)cc1CNC(=O)c1cc2n(n1)CCCN(Cc1ccc(C)cc1)C2=O	-	-	0	-
COc1ccc(S(=O)(=O)N2CCOCC2)cc1NC(=O)COC(=O)c1[nH]c(C)c(C(C)=O)c1C	0	0	0	?
Cc1cc(C)cc(NC(=O)c2ccc(Cn3nc(C)c(Cl)c3C)o2)c1	0	0	0	21µM
COc1ccccc1CNC(=O)c1cc2c(=O)n(Cc3cccs3)ccc2nc1C	-	-	0	-
COc1ccc(-c2noc(CCC(=O)NCCc3ccccc3)n2)cc1	0	0	0	?
CN(C)S(=O)(=O)c1cccc(N=c2scc(-c3ccc4c(c3)NC(=O)CO4)n2CC2CCCO2)c1 (stereo unspecified)	0	0	0	23µM
CCCCn1c(Oc2ccc(C(=O)OC)cc2)nc2c1c(=O)n(C)c(=O)n2C	0	0	0	21µM
O=C(CSc1nnc(-c2ccco2)n1Cc1ccccc1)NC(=O)NCc1ccccc1	0	0	0	18µM
CCC(Nc1ccc(-c2nc(-c3ccco3)no2)cc1[N+](=O)[O-])c1ccccc1 (stereo unspecified)	-	0	0	-
COc1ccc(-c2noc(-c3cccnc3)n2)cc1OC	0	7.94µM	0	?
CCc1n(CC(O)COC2CCCCC2)c2ccccc2[n+]1C (stereo unspecified)	0	0	0	0
CCOC(=O)c1sc(NC(=O)Nc2ccccc2F)nc1C	0	0	0	?
CC(/C=N/n1c(-c2ccc(C)cc2)n[nH]c1=S)=C\c1ccco1	0	0	?	0
CCOC(=O)c1sc(NC(=O)Nc2ccc(Cl)cc2)cc1C	0	0	0	0
O=C(COc1ccc(-c2nnc(N3CCCCC3)c3ccccc23)cc1)N1CCCCC1	0	0	0	14.6µM
COc1cc2c(cc1NC(=O)c1ccccc1F)CCCC2	0	0	3.2µM	?
Cc1noc(Cn2c(=O)c3cc4c(cc3n(CC(=O)Nc3cccc(Cl)c3)c2=O)OCO4)n1	-	-	0	-
CCOc1ccc2nc(SCC(=O)N3CCCCCC3)c(C#N)cc2c1	0	0	0	0
SMILES	IL-2 act	BRCA1 expr act	Nrf2 activator	ELG1 DNA repair
Cc1ccc(/C=C2\SC(=S)N(CCCC(=O)N3CCOCC3)C2=O)cc1	0	0	0	13µM
CC(C)C(=O)NC(c1ccco1)c1ccc2cccnc2c1O (stereo unspecified)	0	0	0	2.9µM
Cc1ccc(NC(=O)CSc2nc(-c3ccco3)cc(C(F)(F)F)n2)cc1	-	0	0	-
COCCCNC1=C(Cl)C(=O)c2ccccc2C1=O	0	0	0	?
O=C(NC1CCCCC1)N1CCc2ccccc21	0	11µM	0	?
COc1ccccc1-c1cc2nc(C)c(CCC(=O)NCCc3ccc(SC)cc3)c(C)n2n1	-	-	0	-
Clc1cc(Cl)cc(Nc2ncnc(-n3cccc3)n2)c1	0	0	2µM	0
COC(=O)c1cc2oc3ccccc3c2n1CC(=O)Nc1ccc(C)cc1C	-	-	0	-
CCN(CC)S(=O)(=O)c1ccc(N2CCOCC2)c(NC(=O)Cc2cccc3ccccc23)c1	0	0	0	7.3µM
Cc1ccc(NC(=O)Cc2ccc(Cl)c(Cl)c2)cc1S(=O)(=O)N(C)C	0	0	0	15µM
